Source: PubChem BioAssay (NCI)
“And” between values parts separate entries of the source, which are not always exact repeats. Equal entries are not always repeated. Compounds without any hit were thinned out: in the full panel of roughly 83,000, 20% have a hit.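 The endpoint reported here, percent growth, reads 100 for growth as untreated, 0 for no net growth and -100 for all cells dead.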 The source made the active and inactive calls. The calls were made as follows: active = growth percent below 10; inactive = the rest.

What was measured:
Assay in all cases: NCI-60 one-dose screen, 48 h (100 = growth as untreated, 0 = no growth, -100 = all killed)
Details in all cases: 10 µM
NCI-H23 lung = test system: NCI-H23 lung
NCI-H226 lung = test system: NCI-H226 lung
NCI-H322M lung = test system: NCI-H322M lung
HOP-62 NSCLC = test system: HOP-62 NSCLC
NCI-H460 lung = test system: NCI-H460 lung
HOP-92 NSCLC = test system: HOP-92 NSCLC
NCI-H522 lung = test system: NCI-H522 lung
A549/ATCC NSCLC = test system: A549/ATCC NSCLC
786-0 renal = test system: 786-0 renal
DU-145 prostate = test system: DU-145 prostate
K-562 leukemia = test system: K-562 leukemia
MALME-3M melanoma = test system: MALME-3M melanoma
MDA-MB-231 breast = test system: MDA-MB-231 breast
RXF 393 renal = test system: RXF 393 renal
SF-268 CNS = test system: SF-268 CNS
SF-295 CNS = test system: SF-295 CNS
SF-539 CNS = test system: SF-539 CNS
UACC-257 melanoma = test system: UACC-257 melanoma
M14 melanoma = test system: M14 melanoma
COLO 205 colon = test system: COLO 205 colon

Row | Structure (SMILES) | growth (NCI-H23 lung) | growth (NCI-H226 lung) | growth (NCI-H322M lung) | growth (HOP-62 NSCLC) | growth (NCI-H460 lung) | growth (HOP-92 NSCLC) | growth (NCI-H522 lung) | growth (A549/ATCC NSCLC) | growth (786-0 renal) | growth (DU-145 prostate) | growth (K-562 leukemia) | growth (MALME-3M melanoma) | growth (MDA-MB-231 breast) | growth (RXF 393 renal) | growth (SF-268 CNS) | growth (SF-295 CNS) | growth (SF-539 CNS) | growth (UACC-257 melanoma) | growth (M14 melanoma) | growth (COLO 205 colon)
1 | Cn1c(O)c(N=O)c(=O)n(C)c1=O | 94.4% (inactive) and 95.1% (inactive) | 93.3% (inactive) and 103% (inactive) | 97.1% (inactive) and 101% (inactive) | 101% (inactive) and 90.9% (inactive) | 110% (inactive) and 102% (inactive) | 101% (inactive) and 85.9% (inactive) | 91% (inactive) and 74.7% (inactive) | 107% (inactive) and 98.1% (inactive) | 104% (inactive) and 93.3% (inactive) | 98.1% (inactive) and 106% (inactive) | 94.1% (inactive) and 95.2% (inactive) | 99.1% (inactive) and 107% (inactive) | 107% (inactive) and 101% (inactive) | 107% (inactive) and 115% (inactive) | 92.8% (inactive) and 97.5% (inactive) | 102% (inactive) and 93.7% (inactive) | 102% (inactive) and 90.7% (inactive) | 99.3% (inactive) and 95.7% (inactive) | 111% (inactive) and 102% (inactive) | –
2 | O=[P+](O)c1ccccc1 | 107% (inactive) | 107% (inactive) | 149% (inactive) | 93.9% (inactive) | 106% (inactive) | 101% (inactive) | – | 107% (inactive) | – | 121% (inactive) | 103% (inactive) | 119% (inactive) | 112% (inactive) | 115% (inactive) | 103% (inactive) | 109% (inactive) | 104% (inactive) | 101% (inactive) | 100% (inactive) | –
3 | COC(C(=O)C(O)C(C)O)C1Cc2cc3cc(OC4CC(OC(C)=O)C(OC5CC(O)C(OC)C(C)O5)C(C)O4)cc(O)c3c(O)c2C(=O)C1OC1CC(OC2CC(OC3CC(C)(O)C(OC(=O)C(C)C)C(C)O3)C(O)C(C)O2)C(O)C(C)O1 (centres undefined) | 8.85% (active) | -12.6% (active) | 7.22% (active) | -5.14% (active) | -10.2% (active) | -16.5% (active) | -60.9% (active) | -39.3% (active) | 0.268% (active) | -32.2% (active) | -68.4% (active) | -89.1% (active) | -26.3% (active) | -24.6% (active) | 2.42% (active) | -14.4% (active) | -78.2% (active) | -19.1% (active) | – | –
4 | COc1cc(/C=C\[N+](=O)[O-])ccc1O | 83.1% (inactive) and 77.3% (inactive) | 91.2% (inactive) and 98.3% (inactive) | 85.7% (inactive) | 99.8% (inactive) and 101% (inactive) | 96.6% (inactive) and 94% (inactive) | 73.2% (inactive) and 102% (inactive) | -37.6% (active) and 87.2% (inactive) | 89.2% (inactive) and 76.1% (inactive) | 43.2% (inactive) and 90.8% (inactive) | 27.4% (inactive) and 61.2% (inactive) | 26.5% (inactive) and 48.1% (inactive) | 50.4% (inactive) and 96.4% (inactive) | 91.6% (inactive) and 83.6% (inactive) | 23.2% (inactive) and 56% (inactive) | 75.5% (inactive) and 87.6% (inactive) | 110% (inactive) and 104% (inactive) | 70.5% (inactive) and 83.2% (inactive) | 61.2% (inactive) and 90.5% (inactive) | 71.3% (inactive) and 52.1% (inactive) | 73.6% (inactive) and 104% (inactive)
5 | CN(C)CC1(N)C(=O)NC(=O)NC1=O | 98.6% (inactive) | 87.7% (inactive) | 104% (inactive) | 98.1% (inactive) | 107% (inactive) | 112% (inactive) | 96.4% (inactive) | 94.2% (inactive) | 102% (inactive) | – | 99.3% (inactive) | 108% (inactive) | 98.7% (inactive) | 101% (inactive) | 103% (inactive) | 98.8% (inactive) | 99% (inactive) | 87.4% (inactive) | 102% (inactive) | –
6 | COc1cc(/C=C(/C)[N+](=O)[O-])ccc1O | 61.1% (inactive) and 81.4% (inactive) | 86.7% (inactive) and 91% (inactive) | 66.7% (inactive) and 91.5% (inactive) | 55.6% (inactive) and 47.6% (inactive) | 43% (inactive) and 21.5% (inactive) | 41.3% (inactive) | -78.2% (active) and -84.9% (active) | 57.4% (inactive) and 48.9% (inactive) | 50% (inactive) and -13.4% (active) | 21.7% (inactive) and 17.1% (inactive) | 2.31% (active) and 1.66% (active) | 40% (inactive) and 1.16% (active) | 66.3% (inactive) and 50.5% (inactive) | -57.5% (active) and -94.8% (active) | 47.5% (inactive) and 87.3% (inactive) | 99.2% (inactive) | 57.2% (inactive) and 20.3% (inactive) | 18.2% (inactive) and -56% (active) | 39.6% (inactive) | –
7 | O=C1C(=O)c2ccccc2-c2ccccc21 | -54.3% (active) | – | 101% (inactive) | -70% (active) | 3.18% (active) | -87.7% (active) | -58.5% (active) | -47.9% (active) | -88.2% (active) | -100% (active) | -37.4% (active) | -93.6% (active) | -39% (active) | -93.2% (active) | -88.7% (active) | -97.4% (active) | -92.7% (active) | -95.6% (active) | -83.8% (active) | -63.5% (active)
8 | O=C1C=Cc2ccccc2C1=O | 73.5% (inactive) | – | 100% (inactive) | 73% (inactive) | 78.7% (inactive) | 93.7% (inactive) | 47.2% (inactive) | 97.9% (inactive) | 110% (inactive) | 45.9% (inactive) | 38.6% (inactive) | 52.7% (inactive) | 67.1% (inactive) | 46.5% (inactive) | 87.8% (inactive) | 94% (inactive) | 76.7% (inactive) | 75.9% (inactive) | 39.4% (inactive) | 117% (inactive)
